Reference: PubChem BioAssay
A number with no mark means an inactive call. Active and inactive are the calls of the source.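 The calls were made as follows: active = viability increase at or above a cutoff of the median across tested compounds plus 3 SD (cut at about 8.5% in these data, passing the limit was not always enough); inconclusive = some gains above the cutoff, reason not given; inactive = the rest.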

Assay: viability gain of MRP-1-high H69AR cells under doxorubicin, pilot screen, MRP-1 activator project, CellTiter-Glo, duplicate (AID 807);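 also: compound pretreatment 18-22 h then 72 h combined with doxorubicin; 0% = doxorubicin alone and 100% = vehicle without doxorubicin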
Details: H69AR viability with doxorubicin, CellTiter-Glo luminescence; at 10 µM; hits give high values

Question: Which viability increase does the source give for `COc1ccc(OC)c(NC(=O)NC2(C(F)(F)F)Oc3ccccc3O2)c1` here?
Answer: -6.83%

Question: For `COc1ccc(S(=O)(=O)NCc2ccc3c(c2)cc(C)n3C)cc1`, which viability increase is on record?
Answer: -4.17%

Question: With `COc1ccc(C(c2sc3nc(C)nn3c2O)N2CCC(C(N)=O)CC2)cc1OC` (stereo not given) as the molecule, how does the viability increase read?
Answer: -0.96%

Question: Which viability increase does the source give for `CCN(CC)CCNC(=O)Cn1cnc2sc(C)c(S(=O)(=O)N3CCOCC3)c2c1=O` here?
Answer: -1.11%

Question: For `C=C(C)Cn1c(CNC(C)=O)nc2ccccc21`, which viability increase is on record?
Answer: -0.52%

Question: Which viability increase does the source give for `CCOc1ccc(Cn2nnc(C(=O)NCCc3ccccc3)c2N)cc1` here?
Answer: 10.7% (active)

Question: With `CC(C)c1nc(SCC(=O)Nc2ccc3c(c2)OCCO3)c2c(=O)n(C)c(=O)n(C)c2n1` as the molecule, how does the viability increase read?
Answer: -2.28%

Question: Which viability increase does the source give for `COc1ccc(OC)c(NC(=O)c2cnc3n(c2=O)CCS3)c1` here?
Answer: -1.5%

Question: Which viability increase does the source give for `Cc1[nH]c2ccc(-c3n[nH]c(=S)n3C)cc2c1C` here?
Answer: 0.84%

Question: With `COc1ccccc1-c1c(C#N)c(SCC(=O)N2CCCC2)nc(C)c1C(N)=O` as the molecule, how does the viability increase read?
Answer: -0.18%

Question: Which viability increase does the source give for `COc1ccc(C2N3CC4(C)CN2CC(C)(C3)C4)cc1OC` (stereo not given) here?
Answer: -0.73%

Question: Which viability increase does the source give for `O=S(=O)(NCCOCCNS(=O)(=O)c1ccccc1)c1ccccc1` here?
Answer: 0.8%

Question: For `CC(C)(C)NC(=O)c1ccc(NC(=O)C2COc3ccccc3O2)cc1` (stereo not given), which viability increase is on record?
Answer: -0.73%

Question: For `O=C(Cn1c(=O)oc2cc(S(=O)(=O)N3CCOCC3)ccc21)N1CCc2ccccc2C1`, which viability increase is on record?
Answer: -2.45%

Question: Which viability increase does the source give for `COC(=O)c1ccc(N2C(=O)CC(Sc3n[nH]c(C)n3)C2=O)cc1` (stereo not given) here?
Answer: 1.12%
